Source: PubChem
AMA1 RON2 block: inhibitors of Plasmodium falciparum AMA1-RON2 interaction; AlphaScreen AMA1-biotinylated RON2 peptide binding; Potency, µM (doses to about 58.2 µM), for the others: top-dose activity change, negative = inhibition, actives largely listed as inhibitors; 360,000 tested, 0.2% active; AID 720542;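 further: 0% = vehicle wells and -100% = peptide control; nearly all actives have a fitted effect of over 45% in size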
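AMA1 (3D7) with his tag at 25 nM final met compounds first, then biotinylated RON2 peptide at 25 nM; detection used donor plus acceptor beads, 10 µg/mL apiece, read by AlphaScreen after 30 min at room temperature.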
Pf growth 48h: P. falciparum growth inhibition at 48 hours (one generation); Potency, µM (highest dose often 28.7 µM), inactives show top-dose activity change, negative = inhibition, most hits filed as inhibitors; 310,000 tested, 5.9% active; P. falciparum luciferase growth in erythrocytes, 48 h; AID 504832; further: on the % scale 0 is the no-effect control and ±100 the full control effect
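First compound was added to culture medium, then infected red cells at 0.1% parasitemia and 2% hematocrit (final). After incubation at 37 C under 5% CO2, luciferase detection reagent was dispensed and light output recorded.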
Pf growth 96h: P. falciparum growth inhibition at 96 hours | 320,000 tested, 6.9% active | Potency, µM (doses to about 28.7 µM), inactives show top-dose activity change, negative = inhibition, hits mostly inhibitors | P. falciparum luciferase reporter growth, 96 h | AID 504834; further: on the % scale 0 is the no-effect control and ±100 the full control effect
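Cell-based qHTS: luciferase-tagged P. falciparum in erythrocytes (2% hematocrit, 0.05% parasitemia final) incubated with compounds for 96 hours, 37 C, 5% CO2; luciferase detection reagent then added and luminescence measured.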
HCV inhibitor: blocks hepatitis C virus; 340,000 tested, 3.4% active; Huh7.5.1 HCVcc-Cre infection, luciferase reporter, 44 h; Potency, µM (series often up to 41.8 µM), for the others: top-dose activity change, negative = inhibition, most hits filed as inhibitors; further: on the % scale 0 is the no-effect control and ±100 the full control effect
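HCVcc-Cre virus at an moi near 0.5 was added right after compound to cells cultured 4 h from seeding (1,000 cells/well). Luciferase activity was determined 44 h later, 15 min after substrate addition at RT.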
NS1 function inh: inhibitors of influenza NS1 protein function; AID 2326; 270,000 tested, 0.4% active; Potency, µM (highest dose often 46.1 µM), for inactives: at the top dose activity, positive = more growth; calls by dose curve; further: actives are rising curves; nearly all actives have a fitted effect of over 50% in size
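Recovery from NS1-induced slow growth read by OD600 in budding yeast switched to galactose assay medium (pH 6.0, -URA) at 1:100 dilution. Compound 23 nl per well; the matching strain lacking NS1 serves as control.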
SARS PLpro yeast: inhibitors of SARS-CoV papain-like protease in yeast; S. cerevisiae expressing SARS-CoV PLpro, growth rescue; Potency, µM (doses to about 32.9 µM), for the others: at the top dose activity, positive = growth rescue, most hits filed as activators; 330,000 tested, 0.19% active; AID 485353; calls by dose curve; further: 0% is about no effect; nearly all actives have a fitted effect of over 55% in size
An asterisk follows results filed as active. Shown are actives, neighbours in structure and some others; about 12% of the full set was active somewhere. Unless noted, the call rests on the fitted dose curve; in most records, active means well fitted curve in the direction sought with a large enough effect; inconclusive means small, poorly fitted or top-dose-only effect, or another doubt; inactive means no such curve, though single readings can be large; an effect the other way counts as inactive or inconclusive. Potency means the concentration at half of the fitted maximal effect.

How did CCOC(=O)/C(C)=N/Nc1nc(-c2ccc(NC(C)=O)cc2)cs1 do in these assays?
AMA1 RON2 block: 56.7%; Pf growth 48h: inconclusive; Pf growth 96h: 10.4µM*; HCV inhibitor: inconclusive; NS1 function inh: -1.7%; SARS PLpro yeast: 1.3%

How did CNC(=O)/C(C#N)=C/c1c(N2CCN(c3cccc(Cl)c3)CC2)nc2c(C)cccn2c1=O do in these assays?
AMA1 RON2 block: -20.2%; Pf growth 48h: -20.6%; Pf growth 96h: inconclusive; HCV inhibitor: -11.5%; NS1 function inh: -0.6%; SARS PLpro yeast: -1.6%

What do the screens show for `CC(NC(=S)NCCCN1CCOCC1)C12CC3CC(CC(C3)C1)C2` (stereo unspecified)?
AMA1 RON2 block: 1.4%; Pf growth 48h: -9.4%; Pf growth 96h: inconclusive; HCV inhibitor: -2.4%; SARS PLpro yeast: -3.4%

What do the screens show for `Nc1c(Br)cc2oc(-c3ccccc3)nc2c1Br`?
AMA1 RON2 block: -11.1%; Pf growth 48h: 227.0%; Pf growth 96h: 273.3%; HCV inhibitor: 26.5%; NS1 function inh: 5.0%; SARS PLpro yeast: 14.6%

How did COc1ccc(C(=O)Nc2nc3ccccc3s2)c(OC)c1 do in these assays?
AMA1 RON2 block: -1.0%; Pf growth 48h: inconclusive; Pf growth 96h: 13.1µM*; HCV inhibitor: -8.2%; NS1 function inh: -27.8%; SARS PLpro yeast: -20.2%

How did CC(=O)N1CCN(Cc2nc3cc(NC(=O)c4cccc(Br)c4)ccc3n2C)CC1 do in these assays?
AMA1 RON2 block: -7.6%; Pf growth 48h: 24.4%; Pf growth 96h: 6.0%; HCV inhibitor: 17.8µM*; NS1 function inh: -3.4%; SARS PLpro yeast: 0.2%

Results for COCCn1c(SCC(=O)Nc2ncc(C)s2)nc2sc3c(c2c1=O)CCC3 ?
Pf growth 48h: inconclusive; Pf growth 96h: -17.5%; HCV inhibitor: 2.24µM*; NS1 function inh: 1.6%; SARS PLpro yeast: -5.2%

Results for CN(Cc1c(F)cccc1Cl)C(=O)CNC(=O)c1sc2ccccc2c1Cl ?
AMA1 RON2 block: 0.0%; Pf growth 48h: -6.6%; Pf growth 96h: -2.4%; HCV inhibitor: inconclusive

Results for Cc1cccc(-n2c(C)nc3ccccc3c2=O)n1 ?
AMA1 RON2 block: -3.4%; Pf growth 48h: 64.9%; Pf growth 96h: 5.22µM*; HCV inhibitor: 4.2%; NS1 function inh: -6.8%; SARS PLpro yeast: 13.0%

Results for CCc1nnc(NC(=O)CCC(=O)NC2CCCCCCC2)s1 ?
AMA1 RON2 block: 4.0%; Pf growth 48h: -7.1%; Pf growth 96h: 15.9%; HCV inhibitor: -1.3%; NS1 function inh: -1.0%; SARS PLpro yeast: -0.8%

How did O=C(/C=C/c1ccc(S(=O)(=O)N2CCOCC2)cc1)NCc1ccccc1F do in these assays?
AMA1 RON2 block: 0.0%; Pf growth 48h: inconclusive; Pf growth 96h: inconclusive; HCV inhibitor: inconclusive; SARS PLpro yeast: 0.8%

What do the screens show for `O=[N+]([O-])c1ccccc1C(=Nc1ccccc1)c1c(O)cc(O)cc1O`?
AMA1 RON2 block: 5.2%

Results for COC(=O)C(Cc1c[nH]c2ccccc12)NC(C)=O (stereo unspecified) ?
AMA1 RON2 block: -5.5%; Pf growth 48h: -6.5%; Pf growth 96h: 4.15µM*; HCV inhibitor: 10.7%; NS1 function inh: 5.2%; SARS PLpro yeast: 13.3%

What do the screens show for `COc1ccc(S(=O)(=O)N2CCCC2C(=O)n2nc(C)cc2C)cc1` (stereo unspecified)?
AMA1 RON2 block: 2.3%; Pf growth 48h: 22.0%; Pf growth 96h: inconclusive; HCV inhibitor: -5.2%; SARS PLpro yeast: 0.5%

Results for COc1cccc(Nc2nc(-c3cccnc3)cs2)c1 ?
AMA1 RON2 block: -3.1%; Pf growth 48h: 123.5%; Pf growth 96h: -23.7%; HCV inhibitor: inconclusive; NS1 function inh: -42.0%; SARS PLpro yeast: 5.2%

Results for O=C1C2CCCN2C(=O)N1CCCCN1CCN(c2cccc(Cl)c2)CC1 (stereo unspecified) ?
AMA1 RON2 block: -8.1%; Pf growth 48h: -9.8%; Pf growth 96h: 13.1µM*; HCV inhibitor: inconclusive; NS1 function inh: 1.6%; SARS PLpro yeast: 3.5%

What do the screens show for `Cc1ccc(C)c(Cn2c3ccccc3c3cnn(CC(=O)NCCCN4CCOCC4)c(=O)c32)c1`?
AMA1 RON2 block: 10.7%; Pf growth 48h: 13.1µM*; Pf growth 96h: inconclusive; HCV inhibitor: -23.7%; NS1 function inh: -9.7%; SARS PLpro yeast: -0.9%

How did O=C(c1ccco1)N1CCc2[nH]nc(-c3ccccc3)c2C1 do in these assays?
AMA1 RON2 block: 5.8%; Pf growth 48h: 1.8%; Pf growth 96h: inconclusive; HCV inhibitor: 7.8%; NS1 function inh: 11.7%; SARS PLpro yeast: 16.3%

Results for N#Cc1c(-c2ccco2)cc(-c2cccnc2)nc1N ?
AMA1 RON2 block: -6.4%; Pf growth 48h: 12.6%; Pf growth 96h: 3.3%; HCV inhibitor: 11.2µM*; NS1 function inh: inconclusive; SARS PLpro yeast: -11.4%

Results for O=C(C1=C[C@H](c2coc3ccccc3c2=O)C[C@H](OCc2ccc(CO)cc2)O1)N1CCN(Cc2ccc3c(c2)OCO3)CC1 ?
AMA1 RON2 block: 0.0%; Pf growth 48h: 1.47µM*; Pf growth 96h: 1.31µM*; HCV inhibitor: 8.3%; NS1 function inh: 3.9%; SARS PLpro yeast: -3.1%

What do the screens show for `O=C(N/N=C/c1ccc2c(c1)OCO2)/C(=C/c1ccc2c(c1)OCO2)NC(=O)c1ccccc1`?
AMA1 RON2 block: 47.8%; Pf growth 48h: -0.7%; Pf growth 96h: 0.2%; HCV inhibitor: 5.8%; NS1 function inh: 11.7%; SARS PLpro yeast: 10.4%

Results for NC(=O)c1nsc(C(=O)N(CCc2ccccc2)C(C(=O)NC2CCCC2)c2ccco2)c1N (stereo unspecified) ?
AMA1 RON2 block: -2.6%; Pf growth 48h: inconclusive; Pf growth 96h: 10.4µM*; HCV inhibitor: -6.0%; NS1 function inh: 2.5%; SARS PLpro yeast: inconclusive

How did CCOCCCn1c(SC(C)C(=O)NCC2CCCO2)nc2sc(C)c(C)c2c1=O (stereo unspecified) do in these assays?
AMA1 RON2 block: -7.5%; Pf growth 48h: inconclusive; Pf growth 96h: inconclusive; HCV inhibitor: 11.0%; SARS PLpro yeast: 3.3%

What do the screens show for `CCOC(=O)CC(=O)CSc1ccc2nnc(-c3cccc(F)c3)n2n1`?
AMA1 RON2 block: 8.2%; Pf growth 48h: 7.38µM*; Pf growth 96h: 6.9%; HCV inhibitor: inconclusive; NS1 function inh: 25.4%; SARS PLpro yeast: -6.5%

What do the screens show for `CC(C)(C#N)NC(=O)C1CCCN1S(=O)(=O)c1ccc2ccccc2c1` (stereo unspecified)?
AMA1 RON2 block: -0.9%; Pf growth 48h: -8.7%; Pf growth 96h: 41.4%; HCV inhibitor: inconclusive; NS1 function inh: 27.9%; SARS PLpro yeast: 2.7%

What do the screens show for `CCc1ccc(CNC(=O)CCCn2c(=O)c3cccn3c3cccnc32)cc1`?
AMA1 RON2 block: 2.6%; Pf growth 48h: -5.7%; Pf growth 96h: -20.0%; HCV inhibitor: 10µM*; NS1 function inh: inconclusive; SARS PLpro yeast: -2.7%
